# Source: PubChem (National Center for Advancing Translational Sciences (NCATS))
# This is a sample that favours compounds with a hit; in the whole collection about 2.2% have one here.
# TDP43 rescue = TDP-43 toxicity inhibition in yeast | hit rate 1.8% among 410,000 | AID 652104 | Potency, µM (series often up to 46.1 µM), for inactives: at the top dose growth rescue (activation), most hits filed as activators | TDP-43 expressing yeast growth rescue, BacTiter-Glo, 24 h; further: % of control where 0% means no effect; nearly all actives have a fitted effect of over 50% in size
#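 Readout is BacTiter-Glo luminescence of cell growth, so inhibitors register as activators. TDP-43-expressing yeast at OD600=0.02 in galactose medium, after raffinose pregrowth to mid-log, were incubated with compound for 24 hr at 30 deg C.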
# aSyn yeast inh = alpha-synuclein toxicity inhibition in yeast | hit rate 0.14% among 370,000 | Potency, µM (doses to about 46.1 µM), without a hit: at the top dose growth rescue (activation), most hits filed as activators | Yeast expressing alpha-synuclein, growth rescue, BacTiter-Glo, 24 h; further: % of control where 0% means no effect; nearly all actives have a fitted effect of over 65% in size
#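 Galactose-induced alpha-syn yeast (OD600=0.02, raffinose-pregrown) + pinned cpd, 24 hr, 30 deg C; growth by BacTiter-Glo luminescence. Growth restoration scores as activation.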
# Mito fusion act = mitochondrial division inhibition or fusion activation; S. cerevisiae fusion-defective mutant growth rescue, CellTiterGlo 48 h; Potency, µM (titrated, usually from 46.1 µM), for the others: top-dose growth rescue (activation), actives largely listed as activators; hit rate 0.23% among 320,000; AID 485298; further: % of control where 0% means no effect; nearly all actives have a fitted effect of over 45% in size
#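 Compounds are tested for their ability to restore growth of mitochondrial fusion-defective yeast strains at non-permissive 37C in YPEG medium over 48 hours. Viability is quantified by luciferase luminescence.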
# ERG Ets-DNA blk = inhibitors of human ERG Ets domain-DNA interaction; fluorescence polarization, His-ERG Ets domain / labelled DNA; Potency, µM (doses to about 76.9 µM), for inactives: top-dose FP activity, negative = inhibition, most hits filed as inhibitors; hit rate 0.028% among 370,000; P11308; active means well fitted inhibition curve with a large enough effect in the polarisation, with a control signal flat; inconclusive means small, poorly fitted or top-dose-only effect, or effect the other way, or a change in a side signal; inactive means no such curve, though single readings can be large or run the other way; the % refers to the polarisation;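 further: polarization taken with two DNA probes labelled with fluorescein and Texas red; % of control where 0% means no effect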
# Target sequence (P11308 whole entry, looked up, the tested form may be a part): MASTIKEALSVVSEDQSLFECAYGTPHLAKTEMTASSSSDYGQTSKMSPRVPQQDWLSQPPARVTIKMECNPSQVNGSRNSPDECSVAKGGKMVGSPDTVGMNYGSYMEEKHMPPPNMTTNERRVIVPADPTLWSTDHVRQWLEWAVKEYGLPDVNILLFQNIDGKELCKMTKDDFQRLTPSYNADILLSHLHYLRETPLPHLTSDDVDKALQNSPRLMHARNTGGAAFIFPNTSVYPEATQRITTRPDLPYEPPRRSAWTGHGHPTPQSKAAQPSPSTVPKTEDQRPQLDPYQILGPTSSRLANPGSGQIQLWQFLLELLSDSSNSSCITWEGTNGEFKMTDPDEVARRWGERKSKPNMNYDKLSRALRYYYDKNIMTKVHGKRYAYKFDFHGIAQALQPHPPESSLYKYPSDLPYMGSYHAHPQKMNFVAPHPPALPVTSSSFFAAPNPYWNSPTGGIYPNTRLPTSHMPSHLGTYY
#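 His-tagged ERG Ets domain (1 uM in the protein solution; 300mM KCl, 50mM Tris-HCl, 1mM EDTA, 1mM DTT, pH 7.5) received compound, then a probe mix of 5 nM fluorescein-DNA and 100nM Texas-615-DNA. Fluorescence polarization was read for both dyes.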
# Abeta rescue = A-beta toxicity reversal in yeast; yeast expressing A-beta42, growth rescue, OD600, 48 h; response scale: 0% DMSO, 100% iron-clioquinol control; hit rate 0.063% among 410,000; AID 1347071; Potency, µM (doses to about 46.1 µM), most hits filed as activators; further: nearly all actives have a fitted effect of over 55% in size
#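 Yeast growth medium received pinned compounds, then yeast cells expressing toxic A-beta were added; plates incubated at 30 C for 48 hr. Growth read as absorbance at 600 nm, normalized to DMSO and equimolar FeCl3 plus clioquinol controls.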
# FUS yeast rescue = rescues growth of FUS-expressing yeast | hit rate 0.24% among 390,000 | AID 1347120 | S. cerevisiae FUS-expressing, growth rescue, OD600, 24 h | Potency, µM (highest dose often 76.6 µM), hits mostly activators;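 further: plate controls were DMSO vehicle for no effect and reference control for full effect; nearly all actives have a fitted effect of over 55% in size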
#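 Galactose (2%) drives FUS expression in yeast precultured in raffinose; seeding density OD 0.005. Test compounds incubated 24hr at 30C and 99% humidity before absorbance at 600 nm was measured.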
# Numbers without * were called inactive; i = inactive; u = inconclusive; x = no result given; ! = repeats disagree; [ ] = remark or other dose. Unless noted, the call rests on the fitted dose curve; in most records, active means well fitted curve in the direction sought with a large enough effect; inconclusive means small, poorly fitted or top-dose-only effect, or another doubt; inactive means no such curve, though single readings can be large; an effect the other way counts as inactive or inconclusive. Potency means the concentration at half of the fitted maximal effect.
SMILES,TDP43 rescue,aSyn yeast inh,Mito fusion act,ERG Ets-DNA blk,Abeta rescue,FUS yeast rescue
O=[N+]([O-])c1nn(-c2ccc(Cl)cc2)n(O)c1=NCc1cccnc1,13µM*,1%,u,0%,i,x
CC1(C(=O)Nc2ccc(F)cc2F)CCN1C(=O)Cc1ccc(Cl)cc1Cl (centres undefined),16µM*,14%,x,x,i,i
COc1cccc(NS(=O)(=O)c2ccc3[nH]cc(C(=O)NCCc4ccccc4)c(=O)c3c2)c1,5%,x,x,11%,i,i
CC(Oc1ccccc1)C(=O)Nc1cccc(-c2cn3cccnc3n2)c1 (centres undefined),6%,x,x,-2%,i,i
CC1(C(=O)NCCc2ccccc2)Cc2c(-c3cccc(C(N)=O)c3)ccnc2O1 (centres undefined),11%,-1%,x,x,i,i
COc1cc2c(cc1OC)C(C)N(C(=O)c1cccc([N+](=O)[O-])c1)CC2 (centres undefined),13µM*,22µM*,2%,-10%,i,i
COc1ccc(NC(=O)CCn2c(=O)c3cccn3c3ccccc32)cc1,5%,-2%,-1%,1%,i,i
CCN(CC)C(=O)CC[C@H]1CC[C@]2(CCCN(S(C)(=O)=O)C2)O1,x,x,x,x,x,i
COc1ccc2[nH]c3c(=O)n(CCCCC(=O)N4CCCC4)c(=S)[nH]c3c2c1,-13%,0%,1%,4%,i,40µM*
Cc1onc(C(=O)NN)c1-c1csc(COc2ccc(Cl)cc2)n1,11µM*,11%,-5%,0%,i,i
CC(=O)C1=C(C)OC(N)=C(C#N)C1c1cccc2ccccc12 (centres undefined),11%,-10%,-3%,6%,i,i
Cc1ccc(NS(=O)(=O)c2ccc(-c3coc(C)n3)cc2)c(Br)c1,u,11%,5%,-9%,i,i
CCOc1ccc(CNCc2c(C(=O)O)n(Cc3ccccc3C)c3cc(OC)ccc23)cc1OC,19%,10%,x,-1%,i,i
Cc1ccc2c(=O)c(C(=O)c3ccccc3)cn(CC(=O)Nc3ccc(C)c(Cl)c3)c2n1,1%,x,x,8%,i,i
COc1ccccc1NC(=O)CSc1nc2c(oc3ccccc32)c(=O)n1-c1ccc(C)cc1,-3%,x,x,-1%,i,i
CS/C(N)=N/C(=S)Nc1cccc(Cl)c1,u,4%,2%,0%,13µM*,i
Cc1ccc(NCSc2ccc(Cl)cc2)cc1,7.1µM*,11%,x,2%,u,i
COc1ccc([C@H]2CC(=O)C=C(c3cccc(OC)c3OC)C2)cc1OC,22µM*,0%,13%,4%,u,i
CC(C)(C)c1ccc(/C=C/C(=O)Nc2ccc3c(c2)OCCO3)cc1,x,-44%,15µM*,x,x,x
COc1cc(NC(=O)CCn2cnc3ccccc3c2=O)cc(OC)c1,15%,0%,x,5%,i,i
NC(=O)c1c(N)[nH]c(C(=O)c2ccccc2)c1-c1ccccn1,x,x,x,x,x,i
Cc1ccc(SCc2nc(-c3ccncc3)no2)cc1,16µM*,6%,1%,-6%,i,i
COc1cccc(CO[C@H]2C=C[C@@H](c3ccccc3)O[C@@H]2COC(C)=O)c1,x,x,x,x,x,i
CCCc1nnc(NC(=O)Cc2coc3cc(C)cc(C)c23)s1,1%,x,x,-15%,i,i
Cc1nc(S(=O)(=O)N2CCN(c3ccccc3F)CC2)cn1C,-9%,-8%,x,3%,i,i
SMILES,TDP43 rescue,aSyn yeast inh,Mito fusion act,ERG Ets-DNA blk,Abeta rescue,FUS yeast rescue
COC1CCC2(C)C(=CCC3C4CC(O)CC4(C)CCC32)C1 (centres undefined),14µM*,16%,x,0%,i,x
c1ccc(-c2csc(-n3cnnn3)n2)cc1,11µM*,1%,2%,-1%,i,i
COc1ccccc1N1CCN(C(=O)Nc2ccc([N+](=O)[O-])cc2)CC1,14µM*,6%,9%,3%,i,i
c1ccc(CSC2=NNC(c3ccccn3)S2)cc1 (centres undefined),-4%,5.6µM*,-6%,-4%,i,i
Cc1ccccc1N1CCN(S(=O)(=O)c2ccccc2)CC1,13µM*,6%,16%,-5%,i,i
CCOC(=O)c1sc(NC(=O)C(C)Oc2ccc(OC)cc2)c(C(=O)OCC)c1C (centres undefined),-4%,x,x,1%,i,i
COc1cccc(NC(=O)C2CCN(C(=O)N3CC(C)Oc4ccccc43)CC2)c1 (centres undefined),0%,x,x,-2%,i,i
CCCCn1c(SCC(=O)c2ccc(O)c(O)c2)nc2ccsc2c1=O,20µM*,6%,-2%,6%,i,x
S=C(c1ccccc1)N1CCN(c2ccccc2)CC1,0%,3%,x,13%,i,i
COc1cccc2[nH]c(C(=O)NCC3CCCO3)cc12 (centres undefined),-7%,9%,-3%,2%,i,i
COc1ccc(OC(F)(F)F)cc1CC1(C)C(=O)Nc2ccc(S(=O)(=O)NC3CCCCC3)cc21 (centres undefined),12%,-6%,x,x,i,32µM*
COc1ccc(OC)c(NC(=O)c2ccc(Cl)cc2)c1,-13%,-1%,15%,-3%,i,i
O=C1C(=O)N(Cc2ccccc2)C(=O)N1CCN1C(=O)c2ccccc2C1=O,13%,0%,3%,0%,i,i
CC(=O)Nc1ccc(C2=CC(=O)C[C@H](c3ccc(Cl)cc3)C2)cc1,35µM*,2%,u,-3%,i,u
CC(=O)NC1C(OC(=O)/C=C/c2ccccc2)OC(COC(C)=O)C(OC(C)=O)C1OC(C)=O (centres undefined),17%,-3%,-1%,-16%,i,i
COC1=C(Nc2ccc(O)cc2)C(=O)c2ccccc2C1=O,u,-12%,-7%,1%,i,i
CCCCNc1ncnc2c1cnn2-c1ccc(C)cc1C,13µM*,-10%,14%,-1%,i,i
Clc1ccc(Cn2c(/C=C/c3ccco3)nc3ccccc32)cc1,-3%,5%,u,-1%,i,i
CN1/C(=C/C(=O)COC(=O)C2COc3ccccc3O2)C(C)(C)c2ccccc21 (centres undefined),32µM*,2%,x,4%,i,i
COc1cccc(CNC(=O)C2CCN(C(=O)N3CCOc4ccc(Cl)cc43)CC2)c1OC,u,x,x,0%,i,i
